# The panel holds about 83,000 compounds, 20% with a hit somewhere; the sample as a whole holds those more often.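 In brief: 96-well plates, 48 h treatment, single concentration, percent growth endpoint.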 Values without a mark were called inactive. Calls of active or inactive are those of the source. How the source made its calls: active means growth percent below 10; inactive means the rest.
# System: MDA-MB-435 melanoma
# Experiment: NCI-60 one-dose screen, 48 h (100 = growth as untreated, 0 = no growth, -100 = all killed)
# Settings: 10 µM unless noted
row,SMILES,growth [%]
1,Cc1nn(-c2ccccc2)c2nc(N)c(C3=NCCO3)nc12,101
2,C/C(=C\CCc1ccoc1)CC/C=C(\C)CCCN1CCOCC1,71.8
3,O=C1c2cccc(NCCN=Cc3ccccc3O)c2C(=O)c2c(NCCN=Cc3ccccc3O)cccc21,24.7
4,CCCn1c(N)c(C(=O)CNc2ccc(I)cc2)c(=O)[nH]c1=O,51.1

# System: SW-620 colon
# Experiment: as above
# Settings: 10 µM unless noted
row,SMILES,growth
1,Cc1cc(=O)[nH]c(/C(=N/Nc2ccccc2)C(=O)c2ccc(Cl)cc2)n1,94.6%
2,COc1cc(C2=NN(C=O)C(c3cccc(Nc4ccnc5cc(Cl)ccc45)c3)C2)cc(OC)c1OC (centres undefined),88.6%
3,Cc1cc(C(=O)Nc2ccc3cc(CN4CCOCC4)ccc3n2)c(C)n1-c1ccccc1,64.1%
4,O=C(Nc1cccc(Cl)c1)Nc1cccc(Cl)c1,81%
5,COc1cc2c(cc1OC)C(=O)/C(=C/c1cccc(OCC(=O)c3ccccc3)c1)C2,74.6%
6,CN(C)c1ccc(-n2nc3ccccc3n2)cc1,95.9%
7,N[C@H](CS)C(=O)O,106%
8,CCOc1cc(/C=C/C(=O)C(C(=O)/C=C/c2ccc(OC(=O)CNc3nnc(C)s3)c(OCC)c2)C(=O)CNc2nnc(C)s2)ccc1OC(=O)CNc1nnc(C)s1,-64.8% (active)
9,CC[C@H]1CN2CCc3cc(OC)c(OC)cc3C2C[C@@H]1CC1NCCc2cc(OC)c(OC)cc21 (some centres undefined),-20.3% (active)
10,COc1ccc(N2CCN(CC(=O)N3CCN(c4nnc(-c5ccc(Cl)cc5)c(-c5ccc(Cl)cc5)n4)CC3)CC2)cc1,69.2%
11,O=C(COc1ccc(/C=C2\Oc3ccc4ccccc4c3C2=O)cc1)c1ccc(Cl)cc1,103%
12,Cc1nn(-c2nc3ccccc3s2)c(C)c1Oc1ccccc1O,47.8%
13,CCSc1ncc(Br)c(Sc2nc(N)nc3nc[nH]c23)n1,91.4%
14,COc1ccc(C2=NN(C=O)C(c3cccc(Nc4ccnc5cc(Cl)ccc45)c3)C2)cc1 (centres undefined),24.8%
15,CCOC(=O)Nc1ccc2c3c(cccc13)-c1ccccc1-2,14.9%
16,CCCCCCCC[Si](OCC)(OCC)OCC,105%
17,COC(=O)[C@H](Cc1cnc[nH]1)NC(=O)[C@@H](NC(=O)Nc1cc(C(F)(F)F)cc(C(F)(F)F)c1)C(C)C,-48.2% [100 µM] (active)
18,CCOC(=O)c1sc(NC(=O)COc2cccc(/C=C3\CCc4cc(OC)ccc4C3=O)c2)nc1C,36.4%
19,NS(=O)(=O)N(c1cc(C(F)(F)F)cc(C(F)(F)F)c1)C1CCN(Cc2ccc(C(F)(F)F)cc2)CC1,19.9%
20,CCOC(CNCc1cc(C)c2[nH]c3ccccc3c2c1C)OCC,95.1%

row,SMILES,growth
1,COc1ccc2cc(-c3nc4ccccc4[nH]3)c(=O)oc2c1,95.5%
2,O=C(O)C1CCN(S(=O)(=O)c2ccc(-c3ccccc3)cc2)CC1,98.2%
3,CNCCCn1c2c(c3ccc(F)cc3c1=O)C(=O)c1cc(OC)cnc1-2,-2.67% (active)
4,Oc1c(Cl)cc(Cl)c(Cl)c1Cc1c(O)c(Cl)cc(Cl)c1Cl,16.7%
5,COc1cc(/C=N/NC(=O)c2ccc(C(F)(F)F)nc2Nc2cc(Cl)ccc2C)cc(OC)c1OC,97%
6,O=C(Nc1nc2ccc(OC(F)(F)F)cc2s1)c1ccc(F)cc1,13.3%
7,COc1cc(/C(Cl)=C/C=C/C(=O)c2c(C)[n+]([O-])c3ccc(Cl)cc3[n+]2[O-])cc(OC)c1OC,1.65% (active)
8,COc1ccc2nc(-c3ccc(Cl)cc3)cc(-c3nnc(SCC(=O)Nc4ccc(C(C)=O)cc4)n3-c3ccccc3)c2c1,108%
9,CC1Cc2ccccc2N1C(=O)c1ccc(C(=O)c2ccccc2)cc1 (centres undefined),95.1%
10,O=C(O)c1ccc(CNS(=O)(=O)c2ccc3ccccc3c2)cc1,99.8%
11,CCCCNCCCN(CCCC)CCCNCCCC,101%
12,CC(=O)Nc1cc(C(c2ccccc2)c2ccccc2)cc(C(c2ccccc2)c2ccccc2)c1C,52%
13,C[C@H]1O[C@@H](O[C@H]2[C@@H](O)C[C@H](O[C@H]3[C@@H](O)C[C@H](O[C@H]4CC[C@]5(C)C6C[C@@H](O)[C@]7(C)[C@@H](C8=CC(=O)OC8)CC[C@]7(O)C6CC[C@@H]5C4)O[C@@H]3C)O[C@@H]2C)C[C@H](O)[C@@H]1O (some centres undefined),-97.9% (active)
14,CC[N+](CCCCCCCCCC[N+](CC)(c1ccccn1)c1ccccn1)(c1ccccn1)c1ccccn1,10.1%
15,NS(=O)(=O)c1ccc(-n2ncc3c(SCc4ccccc4)ncnc32)cc1,95.5%
16,O=C(CN1CCN(c2ccc(Cl)cc2)CC1)N1CCN(c2nnc(-c3ccc(Cl)cc3)c(-c3ccc(Cl)cc3)n2)CC1,80.6%
17,Cc1nn(-c2ccccc2)c2nc(N)c(C3=NCCO3)nc12,92.6%
18,C/C(=C\CCc1ccoc1)CC/C=C(\C)CCCN1CCOCC1,57.8%
19,O=C1c2cccc(NCCN=Cc3ccccc3O)c2C(=O)c2c(NCCN=Cc3ccccc3O)cccc21,0.678% (active)
20,CCCn1c(N)c(C(=O)CNc2ccc(I)cc2)c(=O)[nH]c1=O,35.3%

# — PubChem BioAssay (NCI)
